Reference: the supplement of paper PMC8253809
Several values for one entry are separate records, joined by “and”; a condition that tells them apart may be missing. Identical values can stand only once.

Experiments:
Assay in all cases: growth inhibition (% activity, log2 RLU normalised to DMSO / staurosporine); higher = more growth inhibition
Settings in all cases: 33 µM
DIPGX29 = tested on: DIPGX29 (H3.3 K27M diffuse intrinsic pontine glioma line)
Procedure, shortened: (§1)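 The growth-inhibition value is the median over replicates. pHGG cell lines and H9-derived neural stem cells on Geltrex-coated 384-well plates received approved drugs by pin tool at a single final concentration of about 33 μM, in triplicate, for 7 days at 37 °C, 5% CO2. CellTiter-Glo luminescence was log2-transformed and normalised per plate to % activity between solvent and positive control wells.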

DIPGX37 = tested on: DIPGX37 (H3.3 K27M diffuse intrinsic pontine glioma line)
Procedure, shortened: as §1

DIPGX7 = tested on: DIPGX7 (H3.3 K27M diffuse intrinsic pontine glioma line)
Procedure, shortened: as §1

DIPGX9 = tested on: DIPGX9 (diffuse intrinsic pontine glioma line)
Procedure, shortened: as §1

HGGX39 = tested on: HGGX39 (paediatric high-grade glioma line)
Procedure, shortened: as §1

HGGX6 = tested on: HGGX6 (H3.3 G34R paediatric high-grade glioma line)
Procedure, shortened: as §1

HNSC = tested on: HNSC
Procedure, shortened: as §1

SUDIPGIV = tested on: SUDIPGIV (diffuse intrinsic pontine glioma line)
Procedure, shortened: as §1

SUDIPGVI = tested on: SUDIPGVI (diffuse intrinsic pontine glioma line)
Procedure, shortened: as §1

SUDIPGXIII = tested on: SUDIPGXIII (diffuse intrinsic pontine glioma line)
Procedure, shortened: as §1

Row | Compound | growth inhibition (DIPGX29) | growth inhibition (DIPGX37) | growth inhibition (DIPGX7) | growth inhibition (DIPGX9) | growth inhibition (HGGX39) | growth inhibition (HGGX6) | growth inhibition (HNSC) | growth inhibition (SUDIPGIV) | growth inhibition (SUDIPGVI) | growth inhibition (SUDIPGXIII)
1 | Cc1ccc(C(=O)C(C)CN2CCCCC2)cc1 (stereo not given) | 0.542% | 0.69% | 0.522% | 0.564% | 1.58% | 2.83% | -0.193% | -0.938% | -0.166% | 0.909%
2 | CC(C)(CO)[C@@H](O)C(=O)NCCC(=O)O | -2.53% | -0.522% | -0.818% | -0.68% | -0.909% | -0.397% | -0.802% | -0.366% | -3.69% | 1.65%
3 | Nc1nc(=O)n([C@@H]2CS[C@H](CO)O2)cc1F | 0.68% | 3.05% | 1.33% | 1.75% | 1.6% | 0.276% | 0.206% | -0.429% | 2.25% | -2.25%
4 | COC(=O)N/N=C/c1c[n+]([O-])c2ccccc2[n+]1[O-] | 2.48% | 4.18% | 1.83% | 0.689% | 2.31% | 0.191% | 4.92% | 3% | 5.18% | -3.09%
5 | NC(N)=Nc1nc(CSCC/C(N)=N/S(N)(=O)=O)cs1 | -1.68% | -1.77% | -1.85% | -0.682% | -0.78% | -1.75% | -0.722% | -1.56% | -8.72% | -0.00988%
6 | CS(=O)(=O)c1ccc([C@@H](O)[C@@H](CO)NC(=O)C(Cl)Cl)cc1 | 7.76% | 3.94% | 4.74% | 7.6% | 16.3% | 5.24% | 15.1% | 35% | 5.62% | 20%
7 | CCOc1cc(N)c(Cl)cc1C(=O)NCC1CN(Cc2ccc(F)cc2)CCO1 (stereo not given) | -0.0532% | 1.06% | 0.919% | 1.54% | 1.87% | 0.0657% | 1.23% | 0.346% | 1.9% | 1.85%
8 | CC(N)C12CC3CC(CC(C3)C1)C2 (stereo not given) | -0.149% | 2.59% | 0.357% | 0.266% | 1.62% | 0.391% | 1.01% | 0.585% | -0.365% | -0.4%
9 | CCN(CC)CCNC(C(=O)OCCC(C)C)c1ccccc1 (stereo not given) | 2% | -0.0996% | 4.26% | 1.08% | 0.0597% | 0.247% | 74.6% | 1.14% | -6.42% | 2.01%
10 | CC(C)Cc1ccc(C(C)C(=O)O)cc1 (stereo not given) | 0.835% and -0.392% | 2.64% and 0.0742% | 2.15% and 0.0236% | 1.07% and 0.0197% | 2.25% and -0.715% | 1.92% and 1.49% | -0.67% and 0.218% | -1.49% and -4.48% | 2.09% and 0.812% | -0.0501% and 0.956%
11 | CCOC(CN1CCN(CC(C)C(=O)c2ccccc2)CC1)c1ccccc1 (stereo not given) | -0.933% | -1.59% | -1.24% | -0.121% | 2.63% | 1.64% | -3.21% | -1.87% | -0.901% | 13.1%
12 | NS(=O)(=O)c1cc2c(cc1Cl)N=C(CSCc1ccccc1)NS2(=O)=O | -2.8% | -0.538% | -2.64% | -1.82% | -3.59% | -4.3% | 3.58% | -1.69% | -6.04% | -0.239%
13 | O=C(O)CCc1nc(-c2ccccc2)c(-c2ccccc2)o1 | -0.808% | 1.84% | -1.35% | -1.33% | 0.585% | 1.25% | -2.45% | -2.53% | 0.464% | 1.19%
14 | CC[C@H]1OC(=O)[C@H](C)[C@@H](O[C@H]2C[C@@](C)(OC)[C@@H](O)[C@H](C)O2)[C@H](C)[C@@H](O[C@@H]2O[C@H](C)C[C@H](N(C)C)[C@H]2O)[C@](C)(O)C[C@@H](C)C(=O)[C@H](C)[C@@H](O)[C@]1(C)O | 0.288% | -2.96% | 0.845% | 0.939% | 1.08% | -0.333% | 2.65% | 1.14% | 2.66% | -1.2%
15 | O=P(O)(O)C(Cl)(Cl)P(=O)(O)O | 0.766% | -0.716% | 0.292% | 1.96% | 2.08% | -0.402% | 0.239% | 0.894% | 2.08% | -0.0137%
16 | O=C1OC(CN2CCOCC2)CN1/N=C/c1ccc([N+](=O)[O-])o1 (stereo not given) | -1.53% | 1.22% | -0.714% | -0.52% | -0.169% | 0.852% | -1.5% | -2.29% | -0.066% | -18.3%
17 | C#CCC(Cc1cnc2nc(N)nc(N)c2n1)c1ccc(C(=O)N[C@@H](CCC(=O)O)C(=O)O)cc1 (stereo not given in full) | 10.7% | 6.3% | 25% | 9.98% | 22.8% | 24% | 56.1% | 16.5% | 17.6% | 13%
18 | S=c1[nH]cnc2nc[nH]c12 | 20.1% | 10.9% | 25.3% | 10.6% | 23.2% | 24.2% | 58.1% | 28.8% | 13.4% | 18.8%

Row | Compound | growth inhibition (DIPGX29) | growth inhibition (DIPGX37) | growth inhibition (DIPGX7) | growth inhibition (DIPGX9) | growth inhibition (HGGX39) | growth inhibition (HGGX6) | growth inhibition (HNSC) | growth inhibition (SUDIPGIV) | growth inhibition (SUDIPGVI) | growth inhibition (SUDIPGXIII)
19 | CCC[C@@H]1C[C@@H](C(=O)N[C@@H]([C@H]2O[C@H](SC)[C@H](O)[C@@H](O)[C@H]2O)[C@@H](C)O)N(C)C1 | -2.47% | 0.84% | -0.347% | 0.338% | -0.628% | -0.292% | 0.119% | 0.1% | -1.6% | 0.849%
20 | NC[C@H](O)c1ccc(O)c(O)c1 | 1.26% | 2.54% | 0.579% | 1.67% | 3.45% | 1.96% | -0.629% | 1.37% | 3.2% | 1.73%
21 | CC(C)(C)NC(=O)[C@H]1CC[C@H]2[C@@H]3CC[C@H]4NC(=O)C=C[C@]4(C)[C@H]3CC[C@]12C | 1.8% | 1.06% | 2.69% | 0.827% | 2.11% | -0.348% | 4.13% | 0.54% | 1.81% | 0.754%
22 | CN1C(CCl)Nc2cc(Cl)c(S(N)(=O)=O)cc2S1(=O)=O (stereo not given) | 1.82% | 1.82% | 1.38% | 0.87% | 2.55% | 3.08% | 1.19% | 0.139% | 1.21% | -13.7%
23 | CN1CCC[C@@H]1CCO[C@](C)(c1ccccc1)c1ccc(Cl)cc1 | 5.74% | 3.39% | 5.71% | 2.23% | 6.24% | 5.32% | 4.55% | 0.591% | 2.52% | 1.69%
24 | CN(C)c1ccc(O)c2c1C[C@H]1C[C@H]3[C@H](N(C)C)C(=O)C(C(N)=O)=C(O)[C@@]3(O)C(=O)C1=C2O | -4.52% | -0.19% | 0.692% | -1.39% | 3.12% | -2.93% | 5.14% | 2.56% | -1.8% | 1.96%
25 | CC[C@]1(O)C[C@H]2CN(CCc3c([nH]c4ccccc34)[C@@](C(=O)OC)(c3cc4c(cc3OC)N(C=O)[C@H]3[C@@](O)(C(=O)OC)[C@H](OC(C)=O)[C@]5(CC)C=CCN6CC[C@]43[C@@H]65)C2)C1 | 23.4% | 12.5% | 15.1% | 22.7% | 21.3% | 17.5% | 60.5% | 35.7% | 38.9% | 30.9%
26 | Cc1c(N(C)C)c(=O)n(-c2ccccc2)n1C | -0.911% | -0.00267% | 0.576% | -1.42% | 2.61% | -1.31% | -0.0115% | -1.34% | -0.66% | 0.298%
27 | CC(C)(C)C(=O)OCOP(=O)(COCCn1cnc2c(N)ncnc21)OCOC(=O)C(C)(C)C | 7.13% | 8.8% | 8.24% | 19.5% | 11.8% | 7.96% | 47.8% | 13.4% | 2.68% | 3.59%
28 | CCN1CCN(c2cc3c(cc2F)c(=O)c(C(=O)O)cn3C2CC2)CC1 | -0.107% | 1.21% | 0.805% | 1.48% | 4.31% | -0.135% | 1.17% | 1.5% | 1.16% | -0.234%
29 | Cc1cnc(C(=O)NCCc2ccc(S(=O)(=O)NC(=O)NC3CCCCC3)cc2)cn1 | 0.556% | 2.29% | 1.52% | 0.701% | 1.35% | 1.61% | 0.478% | 0.461% | 1.46% | 0.0328%
30 | CC(=O)CCCCn1c(=O)c2c(ncn2C)n(C)c1=O | 0.465% | 1.18% | 0.88% | 0.578% | 2.34% | 2% | 1.61% | -0.648% | 2.85% | 0.487%
31 | C[C@@H]1C[C@H]2[C@@H]3CCC4=CC(=O)C=C[C@]4(C)[C@@]3(Cl)[C@@H](O)C[C@]2(C)[C@@]1(OC(=O)c1ccco1)C(=O)CCl | 2.55% | 2.99% | 2.36% | 5.3% | 6.75% | 4.28% | 0.466% | 14.2% | 2.53% | -3.14%
32 | C#Cc1cccc(Nc2ncnc3cc(OCCOC)c(OCCOC)cc23)c1 | 4.75% | 0.211% | 3.55% | 2.64% | 5.69% | 6.15% | 20.9% | -5.33% | 3.91% | 1.17%
33 | O=c1[nH]cc(F)c(=O)[nH]1 | 5.88% | -2.07% | 2.93% | 10.5% | 5.4% | 7.93% | 25.3% | 14.4% | 4.5% | 2.68%
34 | NC12CC3CC(CC(C3)C1)C2 | 0.311% | -1.43% | 0.524% | 0.931% | 2.31% | 1.23% | -2.35% | 0.117% | 0.782% | -2.09%
35 | Nc1ccn(C[C@@H](CO)OCP(=O)(O)O)c(=O)n1 | 1.21% | 2.43% | 1.32% | 1.05% | -0.556% | -0.434% | 3.12% | 2.09% | 1.15% | 1.19%
